# Source: PubChem BioAssay AID687041 (Broad Institute, 2013)
# Results with a measured potency or affinity are listed apart. Activity calls are given as the source filed them.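 Rule for the calls: active = compounds lowering miR-122 whose fitted half-maximal concentration is at most twice the top tested dose; inconclusive = flat fit with moderate reduction, or poor fit quality; inactive = the rest.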
# Experiment: endogenous miR-122 level reduction, dose response, orthogonal assay for miR-122 inhibitor project, cell-based, Huh7, RT-qPCR, dry powder (AID 687041)
# Settings: Huh7 miR-122 level, 48 h; series mostly up to 35 µM; relative miR-122 level (fraction of control): at the top concentration
row,SMILES,relative miR-122 level (fraction of control)
1,O=S(=O)(Nc1cccc2[nH]ncc12)c1ccc(F)c2ncccc12,0.846 (inactive)
2,Cc1ccc(C(C)C)cc1S(=O)(=O)Nc1cccnc1,1.21 (inactive)
3,COc1ccc(S(=O)(=O)Nc2ccc(OC(F)F)cc2)c2cccnc12,1.16 (inactive)
4,CCCCNS(=O)(=O)c1ccc2nc(-c3cccnc3)cc(C(=O)NC(C)CC)c2c1 (stereo not given),0.978 (inactive)
5,Cc1cccc(NS(=O)(=O)c2cc3c(cc2C)NC(=O)CO3)c1,0.95 (inactive)
6,O=C(Nc1ccc2ccccc2c1)c1ccc(Cl)cc1Cl,2.03 (inactive)
7,Cc1cc(C)c(S(=O)(=O)NC(C)C)c(C)c1-n1cnnn1,1.17 (inactive)
8,CCOc1ccccc1N1CCN(C(=O)c2cccc(-c3ccc(O)cc3)c2)CC1,0.555 (inactive)
9,COc1cc(C)c(C(C)C)cc1S(=O)(=O)n1cnc(C)c1,0.792 (inactive)
10,Cc1ccc(C(=O)C2Oc3ccccc3C3CC(c4ccc(C)cc4)=NN23)cc1 (stereo not given),0.992 (inactive)
11,CCOc1cc(C)c(S(=O)(=O)NC2CCCCC2)cc1C,0.676 (inactive)
12,Cc1ccc(C)c(S(=O)(=O)Nc2ccc(-n3cnnn3)cc2)c1,0.901 (inactive)
13,O=S(=O)(c1ccc2c(c1)CCCN2)N1CCC[C@@H]2CCCC[C@H]21,0.549 (inactive)
14,CCN(CC)C(=O)CN(c1cc2c(cc1OC)oc1ccccc12)S(=O)(=O)c1ccccc1,0.384 (inactive)
15,COc1ccc(C(C)(C)C)cc1S(=O)(=O)NCC1CCCO1 (stereo not given),0.947 (inactive)
16,Cc1cc(C)c(C)c(S(=O)(=O)NC2CCCCC2)c1C,0.685 (inactive)
17,CN1C(=O)c2cccc3c(S(=O)(=O)NCCc4ccccc4)ccc1c23,0.827 (inactive)
18,COc1cccc(N2CCN(C(=O)c3oc4ccccc4c3NC(=O)CCc3cc(OC)no3)CC2)c1,0.682 (inactive)
19,Nc1c(S(=O)(=O)c2cccs2)c2nc3ccccc3nc2n1Cc1ccccc1,0.7 (inactive)
20,Cc1cc(C(C)(C)C)cc(S(=O)(=O)NCCO)c1C,1.22 (inactive)
21,Cc1cc(Cl)c(Cl)cc1S(=O)(=O)NCCCn1ccnc1,0.911 (inactive)
22,Cc1cc(S(=O)(=O)NC2CCCCC2)c(C)s1,1.16 (inactive)
23,Cc1ccc(C)c(S(=O)(=O)Nc2ccc3cn[nH]c3c2)c1,0.908 (inactive)
24,Cc1cc(C)c(S(=O)(=O)NC2CC3CCC2C3)c(C)c1 (stereo not given),0.851 (inactive)
25,O=C(Nc1ccc(N2CCOCC2)c(S(=O)(=O)Nc2cc(Cl)ccc2Cl)c1)c1cccnc1,1.07 (inactive)
26,COC(=O)c1cc(S(=O)(=O)Nc2cc(OC)cc(OC)c2)cn1C,0.972 (inactive)
27,COc1ccc(S(=O)(=O)NCCN2CCOCC2)c2ccccc12,0.954 (inactive)
28,Cc1ccc(NS(=O)(=O)c2cc(C(=O)NCc3ccccn3)ccc2Cl)cc1C,0.985 (inactive)
29,CCOc1ccc(C)cc1S(=O)(=O)NC1CCCCC1,0.698 (inactive)
30,COc1ccc(C)cc1NS(=O)(=O)c1ccc2c(c1)N(C)CCO2,0.687 (inactive)
